From PubChem BioAssay (NCI) come the findings set out here.

Compounds without any hit were thinned out: in the full panel of roughly 79,000, 15% have a hit. Values without a mark were called inactive. Active and inactive are the calls of the source. No stated cut-off is given here; in the data, active means growth inhibition above about 70%; inactive means the rest.

The nature of assay [1]: NCI Yeast Anticancer Drug Screen. Data for the rad50 strain (AID 155).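 Further: 0% = growth of vehicle-only cultures of the same strain.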 As to conditions: S. cerevisiae rad50 strain growth inhibition; at 50.0 µM; hits give high values. In a few lines:
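Cells are treated with compound, grown, and their growth is then scored against vehicle-only cultures of the same repair-deficient yeast strain.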

Assay [2] is described as follows: NCI Yeast Anticancer Drug Screen. Data for the mec2-1 strain (AID 157). The conditions noted are these: S. cerevisiae mec2-1 strain, at 50.0 µM, hits give high values. In outline: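 mec2-1 yeast strain, carrying an alteration in DNA damage repair or cell cycle control, was exposed to compounds; growth inhibition was measured relative to vehicle-treated controls.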

The nature of assay [3]: NCI Yeast Anticancer Drug Screen. Data for the sgs1 mgt1 strain (AID 161).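 Further: 0% = growth of cultures given vehicle only.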 The conditions noted are these: S. cerevisiae sgs1 mgt1 strain, at 50.0 µM, hits give high values. In a few lines: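 Percent growth inhibition was derived by comparing compound-exposed mutant yeast with vehicle-exposed cultures. The strain carries alterations in DNA damage repair.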
A short description of assay [4]: NCI Yeast Anticancer Drug Screen. Data for the cln2 rad14 strain (AID 165).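 Further: 0% = growth equal to vehicle treated cultures.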 As to conditions: S. cerevisiae cln2 rad14 strain, at 50.0 µM, hits give high values. In outline: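 Yeast carrying cln2 and rad14 alterations (cell cycle control and DNA damage repair) were exposed to compounds. Growth inhibition was measured against vehicle-treated controls.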
A short description of assay [5]: NCI Yeast Anticancer Drug Screen. Data for the bub3 strain (AID 167). The conditions noted are these: S. cerevisiae bub3 mutant strain, at 50.0 µM, hits give high values. In outline:
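Part of a panel of yeast mutants defective in DNA damage repair or cell cycle regulation. Each strain is grown with compound, and inhibition is calculated relative to solvent-treated cultures.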

Assay [6] can be described thus: NCI Yeast Anticancer Drug Screen. Data for the mlh1 rad18 strain (AID 175). The conditions noted are these: S. cerevisiae mlh1 rad18 strain growth inhibition; at 50.0 µM; hits give high values. In a few lines: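 Growth inhibition of the yeast strain was measured after compound exposure and expressed relative to vehicle-treated controls. The strain carries defined defects in DNA damage repair.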

With `Cc1ccc(C(=O)OC[C@H]2CC[C@@H](n3cc(N(C)C4CCCCC4)c(=O)[nH]c3=O)O2)cc1`, the growth inhibition in assay [1] was 2.4%; in assay [2] it was -32.2%; in assay [3], 8.7%; in assay [4], 14.5%; in assay [5], -2.15%; in assay [6], 31.8%.
Take `Cc1ccc(CNC(=S)Nc2ccc(F)cc2)c(C)c1`: the growth inhibition in assay [1] is -7.6%; in assay [2] it was 30.1%; in assay [3], 30.4%; in assay [4] it was -24.7%; in assay [5], 46.1%; in assay [6], 27.4%.
Turning to `CC[C@]12C=CCN3CCC4(c5cc([C@@]6(C(=O)OC)CC7CN(CCc8c6[nH]c6ccccc86)C[C@@H]6CCC[C@H]76)c(OC)cc5N(C)C4[C@](O)(C(=O)OC)C1OC(C)=O)C32` (some centres not stated), the growth inhibition in assay [1] was -9.2%; in assay [2] it was 3.8%; in assay [3], -30.6%; in assay [4], -22.1%; in assay [5] it was -45%; in assay [6] it was 9.3%.
On to `CC(O)CSCC(C)O` (configuration not stated), for which the growth inhibition in assay [1] is 10.1%; in assay [2] it was -4.2%; in assay [3] it was -16.7%; in assay [4], 12.4%; in assay [5], -7.7%; in assay [6], 3.05%.
For `CCc1nnc(N)o1`, the growth inhibition in assay [1] is -14.8%; in assay [2], 1.9%; in assay [3] it was 0.95%; in assay [4], -2.5%; in assay [5] it was -13.7%; in assay [6], -14.2%.
For `Cc1ccc(SCCSc2ccc(C)cc2)cc1`, the growth inhibition in assay [1] is 17.7%; in assay [2], 5.8%; in assay [3], 3%; in assay [4], -5.7%; in assay [5], 29.5%; in assay [6], 39.5%.
Turning to `CCn1c2ccccc2c2ccc(N=Cc3ccc4ccccc4c3)cc21`, the growth inhibition in assay [1] is 5.65%; in assay [2] it was -2.3%; in assay [3] it was -7.3%; in assay [4], -14%; in assay [5], 14.3%; in assay [6], 1.3%.
In the case of `Oc1c(Cl)cc(Cl)cc1/C=N/c1nc(-c2ccc(Cl)cc2)cs1`, the growth inhibition in assay [1] is 52.1%; in assay [2], 26.1%; in assay [3], 61.3%; in assay [4], 28.1%; in assay [5], 38.8%; in assay [6] it was 35%.
As for `CNC(C#N)c1ccco1` (configuration not stated), the growth inhibition in assay [1] was 11.3%; in assay [2], -17.2%; in assay [3] it was 16%; in assay [4], 8.4%; in assay [5], 13.4%; in assay [6], 22.1%.
For the compound `Clc1ccc(CSc2ccc3nncc(SCc4ccc(Cl)cc4Cl)c3c2)c(Cl)c1`, the growth inhibition was 36% in assay [1]; 5.8% in assay [2]; 15.1% in assay [3]; 36.8% in assay [4]; 15.1% in assay [5]; 17.6% in assay [6].
Regarding `COc1n[n+]([O-])c(OC)cc1[N+](=O)[O-]`, the growth inhibition in assay [1] is 51.7%; in assay [2], 33.6%; in assay [3] it was 33.9%; in assay [4], 15%; in assay [5], 17.6%; in assay [6], 76.7% (active).
For the compound `CN(C)/N=C1/CCC(C(F)(F)F)(C(F)(F)F)O1`, the growth inhibition was 40.1% in assay [1]; 31.6% in assay [2]; 41.5% in assay [3]; 28.9% in assay [4]; 5.1% in assay [5]; -18.4% in assay [6].
In the case of `CCOC(=O)c1ccc(C)cc1F`, the growth inhibition in assay [1] is -1.85%; in assay [2], 2.3%; in assay [3] it was 0.2%; in assay [4], -38.6%; in assay [5], -7.8%; in assay [6], 7.65%.
Regarding `COC(=O)c1ccc(C2CCC(OC(c3ccccc3)c3ccccc3)CC2)cc1` (configuration not stated), the growth inhibition in assay [1] was 39.6%; in assay [2], -12.7%; in assay [3], 26%; in assay [4], -23.6%; in assay [5] it was 0.85%; in assay [6], -3.85%.
For `CCCCCCCCCCCCCCCC(O)S(=O)(=O)O` (configuration not stated), the growth inhibition in assay [1] was -27.2%; in assay [2] it was -24.9%; in assay [3], -10.1%; in assay [4], 0.55%; in assay [5] it was -29.4%; in assay [6], -23.9%.
In the case of `CCOC(=O)C1CCCCN1C(=O)OCc1ccccc1` (configuration not stated), the growth inhibition in assay [1] is -6.95%; in assay [2], -1.75%; in assay [3], 0.75%; in assay [4], -8.05%; in assay [5], 20.9%; in assay [6], -42.3%.
`NC(=O)c1csc(C2OC(CO)CC2O)n1` (configuration not stated): the growth inhibition in assay [1] was 4.55%; in assay [2], -2.95%; in assay [3], -2.45%; in assay [4], -6%; in assay [5], 0.2%; in assay [6] it was -2.1%.
Consider `c1ccc(OC23CC4CC(CC(C4)C2)C3)cc1`, for which the growth inhibition in assay [1] is -9.45%; in assay [2], -5%; in assay [3], -5.2%; in assay [4] it was 42.8%; in assay [5], -18.8%; in assay [6], -21.6%.
On to `CCOC(=O)C1CCC(=O)N1Cc1c[nH]c2ccccc12` (configuration not stated), for which the growth inhibition in assay [1] is 3.2%; in assay [2], -12.7%; in assay [3] it was -5.1%; in assay [4], 1%; in assay [5], 21.4%; in assay [6] it was -14.7%.
For `CCN(CC)CC(C)(C)C=O`, the growth inhibition in assay [1] is 26.9%; in assay [2] it was -19.8%; in assay [3] it was 20.8%; in assay [4], 4.3%; in assay [5], -7.55%; in assay [6], 15.1%.
As to `Cc1cc(O)ccc1N=Nc1ccc(S(=O)(=O)O)cc1`, the growth inhibition in assay [1] is -26.8%; in assay [2], -10.2%; in assay [3] it was -10.6%; in assay [4], 2.55%; in assay [5], 4.55%; in assay [6] it was -12.5%.
For the compound `O=C(CC(C(=O)c1cccs1)c1ccsc1)c1ccsc1` (configuration not stated), the growth inhibition was -14% in assay [1]; -50.2% in assay [2]; -4.4% in assay [3]; 7.55% in assay [4]; 25.2% in assay [5]; -25.6% in assay [6].
On to `CC1=C(C)C2(C)C(C)C2(C)C1C` (configuration not stated), for which the growth inhibition was -5.8% in assay [1]; -13.3% in assay [2]; 17.9% in assay [3]; 20.6% in assay [4]; 35% in assay [5]; -1.7% in assay [6].
Regarding `CN(C)C(=O)Sc1ccc([N+](=O)[O-])cc1`, the growth inhibition in assay [1] is 4.75%; in assay [2] it was -12.8%; in assay [3], -14.6%; in assay [4], -45.5%; in assay [5], 4.6%; in assay [6], -19.8%.
In the case of `CCCCNC(=O)c1cc(S(=O)(=O)n2cc[nH]c2=O)c(SC)cc1Cl`, the growth inhibition in assay [1] was 4.1%; in assay [2] it was 2.7%; in assay [3] it was 15.8%; in assay [4] it was -2.75%; in assay [5], -5.05%; in assay [6], 31.2%.
On to `CN(C)/N=N/c1nc2c(c(=O)n(C)c(=O)n2C)n1C`, for which the growth inhibition in assay [1] was -2.25%; in assay [2], 20.2%; in assay [3], -8.8%; in assay [4] it was 5.05%; in assay [5], -5.4%; in assay [6] it was 15.7%.
As to `CC(=O)Nc1cc(CN2CCCCC2)c(O)c2ncccc12`, the growth inhibition was -8.65% in assay [1]; -21.4% in assay [2]; -38.3% in assay [3]; -36% in assay [4]; -35.1% in assay [5]; -8.05% in assay [6].
In the case of `CC1CC(=O)Oc2cc(O)c(O)cc21` (configuration not stated), the growth inhibition in assay [1] was 11.8%; in assay [2], 7.9%; in assay [3] it was 7.3%; in assay [4] it was 4.4%; in assay [5] it was 14.9%; in assay [6], 16.9%.
Take `COc1ccc(C(CCl)(CCl)c2ccc(OC)cc2)cc1`: the growth inhibition in assay [1] was 11.8%; in assay [2], -40%; in assay [3], 4.35%; in assay [4] it was 15.3%; in assay [5], 31.6%; in assay [6], -9.9%.
As for `COc1ccc(NC(C)c2ccncc2)cc1` (configuration not stated), the growth inhibition in assay [1] is -17.8%; in assay [2], -16%; in assay [3] it was -29%; in assay [4] it was -9.95%; in assay [5], -9.9%; in assay [6], -46%.
For `CN(C)c1ccc(N=Cc2ccc(O)cc2)cc1`, the growth inhibition was 10.9% in assay [1]; 0.55% in assay [2]; -4.6% in assay [3]; 2% in assay [4]; 2.9% in assay [5]; 7% in assay [6].
As for `NCC(O)CN`, the growth inhibition in assay [1] is -13.8%; in assay [2], -0.75%; in assay [3], -2.75%; in assay [4], -8.2%; in assay [5], -0.55%; in assay [6], 1.45%.
As for `CC(=O)NC(Cc1c[nH]c2ccccc12)C(=O)Oc1ccc([N+](=O)[O-])cc1` (configuration not stated), the growth inhibition in assay [1] is -9.2%; in assay [2], 23.1%; in assay [3], 24.6%; in assay [4], 13.1%; in assay [5], 9.3%; in assay [6], 17.6%.
For the compound `CCCC1CC(=O)NC(=O)C1C(=O)OC(C)(C)C` (configuration not stated), the growth inhibition in assay [1] was -13.1%; in assay [2] it was -0.2%; in assay [3], -8.65%; in assay [4], 11%; in assay [5], 9.85%; in assay [6], -47.4%.
With `NC(=S)NO`, the growth inhibition was -1.85% in assay [1]; -3.8% in assay [2]; 2.35% in assay [3]; 22.6% in assay [4]; 8% in assay [5]; -19.9% in assay [6].
In the case of `OC1(C#Cc2ccccc2)c2ccccc2C(O)(C#Cc2ccccc2)c2ccccc21` (configuration not stated), the growth inhibition in assay [1] is 9.95%; in assay [2], -11.8%; in assay [3], 1.6%; in assay [4], 14.1%; in assay [5], -10.3%; in assay [6] it was 10.1%.
With `CC(N)C(c1ccccc1)c1ccccc1` (configuration not stated), the growth inhibition is 19.5% in assay [1]; 15.8% in assay [2]; 7.15% in assay [3]; 11.3% in assay [4]; 33.6% in assay [5]; 19.4% in assay [6].
